KDM5B inh – inhibitors of human KDM5B histone demethylase | Q9UGL1 | KDM5B demethylase, FDH-coupled NADH fluorescence (FDH is formaldehyde dehydrogenase) | Potency, µM (series often up to 57.7 µM), usual class: inhibitors | actives 2.6% (n = 220,000) | AID 1347165; active = well fitted inhibition curve with a large enough effect; also: nearly all actives have a fitted effect of over 70% in size
Target sequence (Q9UGL1 whole entry, looked up): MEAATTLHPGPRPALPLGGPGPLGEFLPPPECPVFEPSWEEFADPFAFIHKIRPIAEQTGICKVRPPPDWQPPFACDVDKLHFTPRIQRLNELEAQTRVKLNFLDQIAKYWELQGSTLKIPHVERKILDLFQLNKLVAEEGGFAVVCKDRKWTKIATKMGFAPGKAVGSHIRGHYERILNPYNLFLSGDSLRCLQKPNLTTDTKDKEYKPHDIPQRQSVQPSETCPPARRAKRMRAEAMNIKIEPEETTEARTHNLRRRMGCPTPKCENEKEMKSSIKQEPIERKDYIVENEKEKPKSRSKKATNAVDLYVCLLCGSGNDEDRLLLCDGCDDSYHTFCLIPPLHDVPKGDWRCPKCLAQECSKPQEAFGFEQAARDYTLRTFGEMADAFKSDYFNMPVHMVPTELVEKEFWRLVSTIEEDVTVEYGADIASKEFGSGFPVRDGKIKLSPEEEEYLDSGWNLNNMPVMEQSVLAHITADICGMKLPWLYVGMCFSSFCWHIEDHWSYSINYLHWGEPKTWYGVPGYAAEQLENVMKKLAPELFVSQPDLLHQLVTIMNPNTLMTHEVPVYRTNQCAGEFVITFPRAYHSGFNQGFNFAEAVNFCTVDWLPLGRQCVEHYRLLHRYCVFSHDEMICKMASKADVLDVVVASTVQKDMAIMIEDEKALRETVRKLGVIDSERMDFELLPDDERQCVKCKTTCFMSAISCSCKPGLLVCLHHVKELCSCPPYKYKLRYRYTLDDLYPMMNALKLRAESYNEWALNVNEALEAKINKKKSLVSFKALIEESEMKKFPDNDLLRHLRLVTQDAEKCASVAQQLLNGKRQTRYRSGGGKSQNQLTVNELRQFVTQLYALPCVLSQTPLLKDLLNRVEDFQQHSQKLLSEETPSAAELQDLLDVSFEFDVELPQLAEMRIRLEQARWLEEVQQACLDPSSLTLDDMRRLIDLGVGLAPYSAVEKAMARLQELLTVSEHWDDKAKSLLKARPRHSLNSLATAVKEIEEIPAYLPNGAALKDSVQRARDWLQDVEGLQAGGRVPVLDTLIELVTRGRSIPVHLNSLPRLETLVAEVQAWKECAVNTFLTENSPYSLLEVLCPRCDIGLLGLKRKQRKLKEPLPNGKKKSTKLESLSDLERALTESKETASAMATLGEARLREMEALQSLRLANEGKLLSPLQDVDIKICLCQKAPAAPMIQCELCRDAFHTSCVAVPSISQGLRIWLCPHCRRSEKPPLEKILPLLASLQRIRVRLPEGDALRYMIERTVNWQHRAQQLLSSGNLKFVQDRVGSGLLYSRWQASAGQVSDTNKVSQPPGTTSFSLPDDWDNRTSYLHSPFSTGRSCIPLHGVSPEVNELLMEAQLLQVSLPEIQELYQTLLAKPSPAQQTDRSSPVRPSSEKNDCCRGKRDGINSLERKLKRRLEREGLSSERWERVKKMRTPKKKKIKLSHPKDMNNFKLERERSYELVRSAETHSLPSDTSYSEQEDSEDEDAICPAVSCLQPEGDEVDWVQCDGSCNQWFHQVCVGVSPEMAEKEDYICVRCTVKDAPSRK
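qHTS format, multiple compound concentrations. Buffer 50 mM HEPES pH 7.5/0.01% Tween-20; 200 nM KDM5BΔAP final; 10 min compound preincubation; substrate-mix levels 12.5 µM peptide, 25 µM α-KG, 0.25 mM NAD⁺; 30 min RT; ΔRFU.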
Large screens that a line does not name were inactive. The entries come from a sample that favours hits as a whole.

C/C(CC(=O)Nc1cccc2c1CCCC2)=N\NC(=O)c1ccc(Cl)cc1Cl	none
COc1ccc(-c2noc(-c3nc(Cc4cccc(F)c4)no3)n2)cc1	KDM5B inh 28µM
Cn1cc(-c2cc(-c3cnn(C)c3)[nH]n2)cn1	none
O=C(NCCN1CCOCC1)c1cccc(Br)c1	none
Cn1ccnc1-c1ccc(N2CCCC(CO)(CCOc3ccccc3)C2)nn1 (centres undefined)	KDM5B inh 31.6µM
O=C(NCC1CCCCC1)C1(CCO)CCN(c2ncccn2)C1 (centres undefined)	KDM5B inh 32µM
CC(C)C[C@@H]1N[C@H](C(=O)NCc2cccnc2)Cc2c[nH]c3cccc1c23	none
CSc1ccc(NC(=O)N2CCc3nc4cc(-c5ccccc5)[nH]n4c(=O)c3C2)cc1	KDM5B inh 25µM
CCCc1cc(NCCN(C)C)n2nc(C)c(-c3ccccc3)c2n1	none
CN(C)c1ccc(-c2nnnn2[C@H]2CO[C@H]3[C@@H]2OC[C@@H]3NS(=O)(=O)c2ccc3ccccc3c2)cc1	KDM5B inh 22.4µM
CN1CCN(c2nc3ccccc3nc2C(=O)Nc2ccc(Oc3ccc(Cl)cc3)cc2)CC1	none
O=C(CCc1ncc(-c2ccccc2F)o1)NCc1ccccc1	none
Cn1cnc2ccc(-c3ccsc3)nc2c1=O	KDM5B inh 35µM
CC(NCCC(=O)N1CCN(c2ncccn2)CC1)c1ccc(Cl)cc1Cl (centres undefined)	none
CC1CCCCN1C(=O)CSc1nnc2c(n1)[nH]c1ccc(F)cc12 (centres undefined)	none
COC(=O)c1ccc(NC(=O)N2CCn3nnc(CCC(=O)N4CCCC4)c3C2)cc1	none
COC(=O)c1cc(C#N)c(N2CC[C@H](CO)[C@@H](O)C2)nc1C	KDM5B inh 25.1µM
S=C(NCc1ccccc1)NN=C(Cc1ccccc1)Cc1ccccc1	none
CC(C)NC(=O)c1nc(Cc2c[nH]c3ccccc23)no1	none
CC1=C[C@@H](CN2CCOCC2)[C@H](C(C)C)C[C@H]1Cc1nnc(C)o1	none
CCCOc1ccc(-c2nonc2NC(=O)c2cc(OC)c(OC)c(OC)c2)cc1OCCC	none
O=C(Nc1cc(F)ccc1F)C1CN(S(=O)(=O)c2cccnc2)CC12CCCCC2 (centres undefined)	none
CCOC(=O)c1c(NC(=O)CSc2cn(CCNC(=O)c3ccccc3F)c3ccccc23)sc2c1CCC2	none
O=C(c1ccccn1)N1CCCC(Cc2nc(C3CCOCC3)no2)C1 (centres undefined)	none
CC(=O)NCC(=O)N1Cc2ccccc2CC2(CCN(C)C2)C1 (centres undefined)	none
CC1(C)Cc2nc3oc4c(SCC(N)=O)ncnc4c3cc2CO1	none
COc1ccc(CN2CCC3(CC2)CC(=O)Nc2ccccc2O3)cc1	none
Cc1ccc2oc(C(=O)NC3CC(=O)N(C(C)C)C3)c(C)c2c1 (centres undefined)	KDM5B inh 25µM
O=C1CC2CCN(C(=O)c3ccc(F)cc3)CC2CCN1 (centres undefined)	none
O=C(NCc1ccc(F)cc1)c1cc(C2CC2)nc2onc(C3CCNCC3)c12	none
CCN1CCN(C(=O)c2cc3c(OC)c(OC)c(OC)cc3[nH]2)CC1	none
CN1CCN(C(=O)c2cccc3c2NCCC3)CC12CCNC(=O)CC2 (centres undefined)	KDM5B inh 25µM
COc1ccccc1CC(=O)N1CCC(n2cc(-c3nc(C)no3)nn2)CC1	none
CSc1ccc(CN(C)CC(=O)NC(=O)NCc2ccccc2)cc1	none
N#Cc1cccc(C(=O)N2CC(COc3ccccc3)C3(C2)CN(c2ccccc2)C3)c1 (centres undefined)	KDM5B inh 35µM
O=C(Cn1ccn2nc3c(c2c1=O)CCCC3)NCc1ccc(F)cc1	none
O=c1c2ccccc2nc(-c2ccc(Cl)cc2)n1CCCOc1ccccc1F	none
CCOc1ccc(Nc2cc(C(=O)NCC(OC)OC)c3ccccc3n2)cc1	none
O=C(NCCc1ccccc1)N(C1CCOCC1)C1CCN(Cc2ccccc2)CC1	none
CCCc1cnc2c(c1SCC(=O)Nc1c(C)cc(C)cc1C)c(=O)n(C)c(=O)n2C	none
CN(C)CCOCC1(C)COc2ccc(C(=O)Nc3ccc4[nH]ccc4c3)cc2N1 (centres undefined)	none
CCOC(=O)c1c(NC(=O)c2ccc(OCC)c(Br)c2)sc2c1CCCC2	none
CCCc1noc(-c2ccn3c(CNC(=O)c4c(F)cccc4F)nnc3c2)n1	KDM5B inh 28µM
COc1ccccc1C(=O)N1CCCC2(CC(c3ccccn3)=NO2)C1 (centres undefined)	none
COC1CCOC2(CCN(C(=O)NCc3ccc(F)cc3)CC2)C1 (centres undefined)	none
Cc1nc(C)c(-c2ccc(SCC(=O)Nc3ccc(F)c(F)c3)nn2)s1	none
Fc1ccccc1-c1noc(-c2nc(-c3ccc4c(c3)OCO4)no2)n1	KDM5B inh 25µM
O=C1COc2ccc(-c3cn[nH]c3)nc2CN1Cc1ccc(C(F)(F)F)cc1	none
O=C1/C(=C/c2ccccc2Cl)C(c2ccccc2)Oc2ccccc21 (centres undefined)	none
CCc1noc(-c2cn(C3CCN(C(=O)c4cccc5[nH]ccc45)CC3)nn2)n1	KDM5B inh 32µM
CCCc1noc(-c2cccn3c(CNC(=O)c4ccccc4C)nnc23)n1	KDM5B inh 13µM
O=C(c1ccc(Cl)cc1)N1CC2(CCN(C3COC3)CC2)Cc2ccccc21	none
N#C/C(=C\c1ccc(-c2ccc(Cl)cc2)o1)c1nc2ccccc2[nH]1	none
Cn1ncc(N2CCOC(CCNC(=O)c3cccnn3)C2)cc1=O (centres undefined)	none
CCc1sc(NC(=O)C[C@H]2NC(=O)c3ccccc3NC2=O)nc1C(=O)OC	none
Cc1onc(-c2cnn(C)c2NCCc2ccccc2)c1C(=O)N1CCCC1	none
Cc1ccc(C2C(C(=O)c3cccs3)=C(O)C(=O)N2CCc2ccccc2)cc1 (centres undefined)	none
Cc1cc2nc(/C(C#N)=C/c3cccc(Oc4ccccc4)c3)[nH]c2cc1C	none
CCN(C(=O)c1cccc(C(N)=O)c1)C1CC1	none
COCCCn1c(C)cnc1C1CCN(C(=O)NCC(=O)OC)C1 (centres undefined)	none
CC1CCC(C(C)C)C(OC(=O)COC(=O)CCC(=O)c2cccs2)C1 (centres undefined)	none
CS(=O)(=O)c1ccc(-c2nc(C(=O)NCc3cccnc3)n3ccncc23)cc1	KDM5B inh 10µM
Cc1ccc(C)c([S+](=O)([O-])c2nnn3c2nc(N2CCC(F)CC2)c2ccccc23)c1	KDM5B inh 79µM
COCCOc1ccc(C(=O)/C=C/c2cc(OC)c(O)c(OC)c2)cc1	none
Cc1cc(C)n(-c2nc3ccccc3nc2N2CCN(C(=O)c3ccc(Cl)cc3)CC2)n1	none
COc1ccc(N2Cc3c(ncnc3N3CCC(N4CCOCC4)CC3)N(C)CC2=O)cc1	none
COc1ccc(-c2cn3c(n2)CO[C@@H](CNC(C)=O)C3)cc1	none
O=C(C1CC1)N1CC[C@](O)(c2ccccc2)[C@H](N2CCCC2)C1	KDM5B inh 16µM
COc1nc2ccccc2nc1N1CCC(C(=O)Nc2ccc(NC(C)=O)cc2)CC1	none

Assay outcomes (PubChem)
